Laboratory results from the supplement of paper PMC12494721.
Where a name gives a salt, the structure may show the parent alone.

Assays:
Conditions in all cases: incubation time: 27 h, anaerobic, 37 °C;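 for the amine columns active = adjusted P below 0.05 in both replicates with a change the same way and a mean fold change under 0.8 or over 1.25; inactive = the rest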
[1] = tested on: Clostridium sporogenes DSM 1664; assay: growth (OD595) fold change vs plate DMSO controls (fold change (ratio)); higher = more growth
How it was run: (§1)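 Shaken 96-well cultures in mGAM, grown anaerobically for 27 h at 37 °C, were read at 595 nm. OD came from blank-subtracted readings, corrected for background with 20 µM compound solutions in water and scaled by a calibration factor of 5. Growth is the fold change versus the plate's median DMSO control. Values average 2 biological replicates, and any fold change above 1.5 is NA.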

Escherichia coli IAI1 [2] = assay: as above
How it was run: as §1

[3] = tested on: Klebsiella aerogenes DSM 30053; assay: as above
How it was run: as §1

[4] = tested on: Ruminococcus gnavus DSM 108212; assay: as above
How it was run: as §1

[5] = tested on: Klebsiella aerogenes DSM 30053; assay: fold change of Histamine concentration vs plate DMSO controls (fold change (ratio)); higher = more amine produced, active = hit call of the paper (significant change in both replicates, either direction)
How it was run: (§2)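 Anaerobic mGAM cultures of four gut bacterial strains were grown at 37 °C for 27 h in 80 µL wells, starting at OD 0.1 before 1:1 dilution. Compounds were at 20 µM final (sweeteners 50 µM). Whole cultures were extracted with cold acetonitrile/methanol containing 0.1% formic acid and centrifuged. Amines were quantified by LC–triple-quadrupole MS (dynamic MRM) against external calibration curves and drift-corrected within batch. Each value is the fold change versus plate DMSO controls, averaged over 2 biological replicates.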

[6] = tested on: Clostridium sporogenes DSM 1664; assay: fold change of Tryptamine concentration vs plate DMSO controls (fold change (ratio)); higher = more amine produced, active = hit call of the paper (significant change in both replicates, either direction)
How it was run: as §2

[7] = tested on: Ruminococcus gnavus DSM 108212; assay: as above
How it was run: as §2

Escherichia coli IAI1 [8] = assay: fold change of Putrescine concentration vs plate DMSO controls (fold change (ratio)); higher = more amine produced, active = hit call of the paper (significant change in both replicates, either direction)
How it was run: as §2

[9] = tested on: Klebsiella aerogenes DSM 30053; assay: as above
How it was run: as §2

Escherichia coli IAI1 [10] = assay: fold change of Cadaverine concentration vs plate DMSO controls (fold change (ratio)); higher = more amine produced, active = hit call of the paper (significant change in both replicates, either direction)
How it was run: as §2

[11] = tested on: Klebsiella aerogenes DSM 30053; assay: as above
How it was run: as §2

[12] = tested on: Ruminococcus gnavus DSM 108212; assay: fold change of 2-Phenylethylamine concentration vs plate DMSO controls (fold change (ratio)); higher = more amine produced, active = hit call of the paper (significant change in both replicates, either direction)
How it was run: as §2

Row | Compound | growth [1] | growth (Escherichia coli IAI1 [2]) | growth [3] | growth [4] | fold change of Histamine concentration [5] | fold change of Tryptamine concentration [6] | fold change of Tryptamine concentration [7] | fold change of Putrescine concentration (Escherichia coli IAI1 [8]) | fold change of Putrescine concentration [9] | fold change of Cadaverine concentration (Escherichia coli IAI1 [10]) | fold change of Cadaverine concentration [11] | fold change of 2-Phenylethylamine concentration [12]
1 | CC1=C(C)C(=O)C(C(CCCCCC(=O)O)c2ccccc2)=C(C)C1=O (stereo not given) [Seratrodast] (20 µM) | 0.927 | 0.998 | 1 | 0.979 | 1 (inactive) | 1.01 (inactive) | 0.908 (inactive) | 1.05 (inactive) | 1.02 (inactive) | 0.965 (inactive) | 1.01 (inactive) | 0.899 (inactive)
2 | c1ccc(CN(CC2=NCCN2)c2ccccc2)cc1 [Antazoline hydrochloride] (20 µM) | 0.903 | 0.968 | 0.958 | 0.834 | 1.06 (inactive) | 0.965 (inactive) | 1.06 (inactive) | 0.929 (inactive) | 1.01 (inactive) | 1.07 (inactive) | 0.998 (inactive) | 1.08 (inactive)
3 | CC12CC3CC(C)(C1)CC(N)(C3)C2 [Memantine hydrochloride] (20 µM) | 1.01 | 0.987 | 1 | 0.997 | 0.989 (inactive) | 1.03 (inactive) | 1.09 (inactive) | 0.984 (inactive) | 0.984 (inactive) | 0.995 (inactive) | 0.992 (inactive) | 1.13 (inactive)
4 | N[C@@H](CCC(=O)N[C@@H](CS)C(=O)NCC(=O)O)C(=O)O [Glutathione] (20 µM) | 1.1 | 1.04 | 1.04 | 1.22 | 0.965 (inactive) | 1.1 (inactive) | 1.01 (inactive) | 1.04 (inactive) | 1.01 (inactive) | 1.03 (inactive) | 1.01 (inactive) | 1.02 (inactive)
5 | CC(C)(Oc1ccc(Cl)cc1)C(=O)O [Clofibric acid] (20 µM) | 1.11 | 0.983 | 1.02 | 0.96 | 1.12 (inactive) | 0.982 (inactive) | 1 (inactive) | 0.957 (inactive) | 1.02 (inactive) | 1 (inactive) | 0.982 (inactive) | 1 (inactive)
6 | COC(=O)C1=C(C)NC(C)=C(C(=O)OC)C1c1ccccc1[N+](=O)[O-] [Nifedipine] (20 µM) | 1.07 | 1.12 | 0.991 | 0.883 | 1.05 (inactive) | 1.02 (inactive) | 1 (inactive) | 1.05 (inactive) | 1.01 (inactive) | 0.955 (inactive) | 1 (inactive) | 0.92 (inactive)
7 | O=C(NCCN1CCOCC1)c1ccc(Cl)cc1 [Moclobemide] (20 µM) | 1.03 | 0.993 | 0.971 | 1.21 | 1.06 (inactive) | 1.04 (inactive) | 1.03 (inactive) | 1 (inactive) | 1.01 (inactive) | 1.01 (inactive) | 0.987 (inactive) | 1.03 (inactive)
8 | O=C(Nc1cccc2c(=O)cc(-c3nnn[nH]3)oc12)c1ccc(OCCCCc2ccccc2)cc1 [Pranlukast] (20 µM) | 1.1 | 1.07 | 0.999 | 0.934 | 0.986 (inactive) | 0.686 (active) | 0.804 (inactive) | 1.02 (inactive) | 1.01 (inactive) | 1.03 (inactive) | 1.02 (inactive) | 0.865 (inactive)
9 | CC(=O)c1cc2cccc(OCC(O)CNC(C)C)c2o1 (stereo not given) [Befunolol] (20 µM) | 0.992 | 1.1 | 0.953 | 0.98 | 1.07 (inactive) | 1.06 (inactive) | 1.02 (inactive) | 1.06 (inactive) | 0.972 (inactive) | 0.997 (inactive) | 0.995 (inactive) | 1.06 (inactive)
10 | c1ccc(CNc2ncnc3nc[nH]c23)cc1 [Aminopurine, 6-benzyl] (20 µM) | 1.09 | 0.978 | 0.971 | 0.966 | 1.06 (inactive) | 0.971 (inactive) | 0.932 (inactive) | 1.03 (inactive) | 1.02 (inactive) | 1.02 (inactive) | 1 (inactive) | 0.856 (inactive)
11 | NCc1ccc(S(N)(=O)=O)cc1 [Mafenide hydrochloride] (20 µM) | 1.13 | 1 | 1.04 | 0.971 | 1.08 (inactive) | 0.888 (inactive) | 0.773 (inactive) | 1 (inactive) | 1.02 (inactive) | 1.04 (inactive) | 0.987 (inactive) | 0.755 (inactive)
12 | Cn1c(=O)cc(N2CCC[C@@H](N)C2)n(Cc2ccccc2C#N)c1=O [Alogliptin benzoate] (20 µM) | 1.06 | 0.955 | 1.09 | 1.02 | 0.923 (inactive) | 1.01 (inactive) | 0.899 (inactive) | 1.01 (inactive) | 1.01 (inactive) | 0.992 (inactive) | 1.01 (inactive) | 0.897 (inactive)
13 | CN(C)CCc1c[nH]c2ccc(C[C@H]3COC(=O)N3)cc12 [Zolmitriptan] (20 µM) | 1.04 | 1.06 | 1.01 | 0.975 | 1.01 (inactive) | 1.04 (inactive) | 1.04 (inactive) | 1.01 (inactive) | 1.01 (inactive) | 1.01 (inactive) | 0.993 (inactive) | 1.06 (inactive)
14 | Cn1c(=O)c2nc[nH]c2n(C)c1=O [Theophylline monohydrate] (20 µM) | 1.19 | 1.11 | 1.04 | 1.12 | 0.952 (inactive) | 1.1 (inactive) | 1.1 (inactive) | 1.24 (inactive) | 0.957 (inactive) | 0.9 (inactive) | 1.02 (inactive) | 1.15 (inactive)
15 | NCCc1ccc(O)c(O)c1 [Dopamine hydrochloride] (20 µM) | 0.979 | 1.06 | 1.03 | 0.996 | 1.06 (inactive) | 0.994 (inactive) | 1.03 (inactive) | 0.967 (inactive) | 0.996 (inactive) | 0.959 (inactive) | 0.987 (inactive) | 1.05 (inactive)
16 | NC[C@H]1O[C@H](O[C@H]2[C@H](O[C@@H]3O[C@H](CO)[C@@H](O)[C@H]3O)[C@@H](O)[C@H](N)C[C@@H]2N)[C@H](N)[C@@H](O)[C@@H]1O [Ribostamycin sulfate salt] (20 µM) | 1.07 | 1.04 | 0.972 | 1.2 | 0.975 (inactive) | 1.02 (inactive) | 0.996 (inactive) | 1.14 (inactive) | 0.994 (inactive) | 0.963 (inactive) | 0.994 (inactive) | 1.03 (inactive)
17 | CCCCOc1ccc(C(=O)CCN2CCCCC2)cc1 [Dyclonine hydrochloride] (20 µM) | 1.17 | 0.992 | 0.966 | 1.22 | 1 (inactive) | 0.989 (inactive) | 0.947 (inactive) | 0.989 (inactive) | 0.995 (inactive) | 0.995 (inactive) | 0.984 (inactive) | 0.936 (inactive)
18 | CC(=O)OCC(=O)[C@@]1(O)CC[C@H]2[C@@H]3CCC4=CC(=O)C=C[C@]4(C)[C@@]3(Cl)[C@@H](Cl)C[C@@]21C [Dichlorisone acetate] (20 µM) | 1.03 | 1.01 | 1 | 0.886 | 0.984 (inactive) | 1.01 (inactive) | 1.01 (inactive) | 1.05 (inactive) | 1.01 (inactive) | 1.04 (inactive) | 1 (inactive) | 0.997 (inactive)
19 | Cc1nc2ccccc2n1Cc1ccc(Cl)cc1 [Chlormidazole] (20 µM) | 0.927 | 0.947 | 0.963 | 0.899 | 1.06 (inactive) | 1 (inactive) | 0.899 (inactive) | 0.947 (inactive) | 0.978 (inactive) | 0.982 (inactive) | 0.989 (inactive) | 0.854 (inactive)
20 | OCCN1CCN(CCCN2c3ccccc3Sc3ccc(Cl)cc32)CC1 [Perphenazine] (20 µM) | 1.05 | 0.856 | 0.838 | 0.94 | 1.07 (inactive) | 0.999 (inactive) | 0.897 (inactive) | 1.02 (inactive) | 1.02 (inactive) | 1.01 (inactive) | 0.999 (inactive) | 0.892 (inactive)
21 | CN(c1nccc(=O)[nH]1)C1CCN(c2nc3ccccc3n2Cc2ccc(F)cc2)CC1 [Mizolastine] (20 µM) | 1.22 | 1.02 | 1.04 | 1.24 | 1.03 (inactive) | 0.967 (inactive) | 0.973 (inactive) | 0.986 (inactive) | 0.991 (inactive) | 0.977 (inactive) | 0.982 (inactive) | 0.967 (inactive)
22 | CN(C)C(=O)C(CCN1CCC(O)(c2ccc(Cl)cc2)CC1)(c1ccccc1)c1ccccc1 [Loperamide hydrochloride] (20 µM) | 1.1 | 1.04 | 1.05 | 0.853 | 0.935 (inactive) | 0.976 (inactive) | 0.949 (inactive) | 1 (inactive) | 0.963 (inactive) | 1.02 (inactive) | 1.02 (inactive) | 0.915 (inactive)
23 | CC1=C(CC(=O)O)c2cc(F)ccc2/C1=C\c1ccc([S+](C)[O-])cc1 (stereo not given) [Sulindac] (20 µM) | 1.15 | 1.08 | 1.02 | 1.3 | 0.931 (inactive) | 1.04 (inactive) | 1.03 (inactive) | 1.02 (inactive) | 0.951 (inactive) | 0.995 (inactive) | 1.02 (inactive) | 1 (inactive)
24 | CCN1CCCC1CNC(=O)c1cc(S(N)(=O)=O)ccc1OC (stereo not given) [Sulpiride] (20 µM) | 0.968 | 1 | 0.981 | 1.18 | 1.05 (inactive) | 0.949 (inactive) | 1.03 (inactive) | 0.997 (inactive) | 1.02 (inactive) | 1.03 (inactive) | 0.991 (inactive) | 1.06 (inactive)
25 | CCOC(=O)[C@H](CCc1ccccc1)N[C@@H](C)C(=O)N1Cc2ccccc2C[C@H]1C(=O)O [Quinapril hydrochloride] (20 µM) | 1.03 | 1.02 | 0.996 | 0.99 | 1.06 (inactive) | 1.07 (inactive) | 1.03 (inactive) | 1.09 (inactive) | 1.04 (inactive) | 0.999 (inactive) | 1.01 (inactive) | 1.03 (inactive)
